Test results taken from the supplement of paper PMC12067926.
Values without a mark were called inactive.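 Rule for the calls: active = growth AUC significantly below the DMSO wells by Dunnett test; inactive = the rest.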

Compound: COc1c(Cl)ccc(Cl)c1C(=O)O
Assay: relative growth (AUC of 72 h growth curve relative to DMSO control, dAUC) (ratio); higher = more growth (less inhibition), active = hit call of the paper
Conditions: 20 µM
Experimental: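 Environmental bacterial isolates (Iceland stream sediment and Silwood Park soil) and whole stream-sediment communities were grown in LB from a 1:100 dilution with each pesticide at 20 µM (1% DMSO). A600 was read hourly for 72 h and the area under a spline-fitted growth curve (AUC) was computed. dAUC is the mean AUC of 3 biological replicates divided by the mean AUC of the DMSO controls. Significance was tested by Dunnett's test against the DMSO control.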

Target	relative growth
Argrobacterium 1 (Agrobacterium sp.)	1.01
Hymenobacter 1 (Hymenobacter glaciei)	1
Community 8	0.99
Arthrobacter 3 (Arthrobacter sp.)	1.07
Microbacterium 1 (Microbacterium arborescens)	1.02
Community 10	1.03
Flavobacterium 2 (Flavobacterium succinicans)	1.01
Rhizobium 1 (Rhizobium herbae)	0.947
Community 4	1.09
Carnobacterium 1 (Carnobacterium gallinarum)	1.19
Community 9	1.09
Pseudomonas 4 (Pseudomonas peli)	1.01
Pseudomonas 6 (Pseudomonas sp.)	1.1
Bacillus 1 (Bacillus foraminis)	1.07
Flavobacterium 1 (Flavobacterium glaciei)	1
Oryzobacter 1 (Oryzobacter terrae)	0.925

Target	relative growth
Sphingomonas 2 (Sphingomonas sp.)	1.01
Aeromonas 3 (Aeromonas popoffii)	1.02
Prolinoborus 1 (Prolinoborus fasciculus)	0.986
Pseudomonas 1 (Pseudomonas baetica)	0.637
Aeromonas 2 (Aeromonas sobria)	1.01
Aeromonas 1 (Aeromonas sp. AE235)	1.02
Pseudomonas 2 (Pseudomonas vancouverensis)	0.985
Arthrobacter 1 (Arthrobacter humicola)	0.981
Pseudomonas 3 (Pseudomonas mandelii)	0.984
Arthrobacter 2 (Arthrobacter humicola)	1.1
Community 7	0.945
Neobacillus 1 (Neobacillus soli)	1.06
Community 6	1.03
Pseudomonas 5 (Pseudomonas baetica)	1.02
Paenibacillus 1 (Paenibacillus castaneae)	1.01
Serratia 1 (Serratia sp. 2015-2462-01)	1.02
